High-throughput results (PubChem BioAssay)
SKKanGAS inh: S. pyogenes SKKanGAS growth inhibitors in kanamycin, primary screen, streptokinase expression inhibitor project, SKKanGAS strain, BacTiter-Glo luminescence. 6 h. inhibition, % at 7.5 µM. 1.3% of 300,000 active. AID 1662, 2009;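 active = mean replicate score, as percent of positive control median, at least 50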;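 note: strain carries kanamycin resistance gene driven by streptokinase promoter and grows in 40 µg/ml kanamycin; loss of luminescence reflects streptokinase promoter inhibition or plain growth inhibition; 0% = median of DMSO wells and 100% = positive control at its reference dose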
tim23-1 inh: growth inhibitors of tim23-1 mutant yeast, primary screen, luminescence, uHTS. S. cerevisiae tim23-1 growth, BacTiter-Glo luminescence, 24 h. inhibition, % at 20 µM. 1.3% of 330,000 active. AID 463212, 2010;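 active = growth inhibition of the mutant yeast at or above 50%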;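 note: temperature-sensitive mutant grown at 25 °C; plate controls were DMSO-treated mutant yeast for no effect and medium wells lacking yeast for full effect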
TIM10 inh: growth inhibitors of isogenic TIM10 control yeast, primary screen, counter-screen for tim10-1 yeast inhibitor project, luminescence, uHTS | S. cerevisiae TIM10 strain growth, BacTiter-Glo luminescence, 24 h | inhibition, % at 10 µM | 1.4% of 330,000 active | AID 463195, 2010;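 active = inhibition of 40% or more at the single tested concentration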;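 note: wild-type TIM10 isogenic control strain grown at permissive 25 °C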
tim10-1 inh: growth inhibitors of tim10-1 mutant yeast, primary screen, luminescence, uHTS; 2.2% of 330,000 active; inhibition, % at 20 µM; S. cerevisiae tim10-1 ts strain growth, BacTiter-Glo, 24 h;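 active = inhibition of at least 40%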;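 note: mutant grown at 25 °C; 0% = DMSO wells with yeast and 100% = wells holding no yeast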
PfHsp90 yeast 2: growth inhibition of PfHsp90-expressing yeast, primary screen, antimalarial PfHsp90 inhibitor project, S. cerevisiae, BacTiter-Glo luminescence, single point, set 2. BacTiter-Glo ATP, 48 h; yeast lacking PDR1 and PDR3 efflux regulators. inhibition, % at 9.4 µM. 0.32% of 310,000 active;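 active = every replicate shows inhibition above about 80%, whatever the replicate mean, limit read from the data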;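 note: 0% = DMSO neutral controls and 100% = 20 µM radicicol positive controls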
V-ATPase pHluor: regulators of yeast V-ATPase proton pumping, primary screen, pHLuorin cytosolic pH fluorescence; S. cerevisiae; response, % at 10 µM; 0.37% of 350,000 active; in the data active = response mostly above about 7.3%, no sharp cut-off; inactive = mostly below about 5.4%; note: actives read high
tim10-1 conf: growth inhibitors of tim10-1 mutant yeast, confirmation, single concentration, luminescence, S. cerevisiae | shares compounds with tim10-1 inh | 56% of 7,400 active | inhibition, % at 20 µM | AID 463213, 2010 | S. cerevisiae tim10-1 ts strain growth, BacTiter-Glo, 24 h;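 active = inhibition of yeast growth at or above a set limit in either of two repeat tests at 20 µM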;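 note: tim10-1 mutant grown at permissive 25 °C to find synthetic lethal compounds; 0% = DMSO yeast wells and 100% = medium wells without yeast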
TIM10 conf: growth inhibitors of wild-type TIM10 yeast, confirmation, counter-screen for tim10-1 synthetic lethality project, single concentration, luminescence, S. cerevisiae; shares compounds with TIM10 inh; S. cerevisiae tim10 strain growth, BacTiter-Glo luminescence, 24 h; inhibition, % at 10 µM; 63% of 4,600 active; AID 463215, 2010;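 active = inhibition of yeast growth at or above a set limit in either of two replicates at 10 µM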;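 note: this counterscreen used the strain with wild-type TIM10; 0% = yeast with DMSO and 100% = medium wells lacking yeast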
tim23-1 conf: tim23-1 mutant yeast growth inhibitors, confirmation, luminescence, single concentration; inhibition, % at 20 µM; AID 463218, 2010; shares compounds with tim23-1 inh; S. cerevisiae tim23-1 growth, BacTiter-Glo luminescence, 24 h; 83% of 4,400 active;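 active = inhibition above about 39% in either of two replicate wells at 20 µM, limit read from the data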;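 note: temperature-sensitive tim23-1 mutant grown at 25 °C; 0% = DMSO wells with yeast and 100% = medium wells without yeast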
Starred values were filed as active, the others as inactive; / = not tested or not shown. Compounds with a hit are over-represented: about 4.6% of the library has one in this group of screens.

SMILES	SKKanGAS inh	tim23-1 inh	TIM10 inh	tim10-1 inh	PfHsp90 yeast 2	V-ATPase pHluor	tim10-1 conf	TIM10 conf	tim23-1 conf
COc1ccccc1C(=O)NNC(=O)C1CCCO1 (stereo not drawn)	1	-8	-5	0	-12	3	/	/	/
CCOC(=O)N/N=C/c1c(C)nn(-c2cccc(C(F)(F)F)c2)c1Cl	0	58*	24	47*	-68	3	36*	/	60*
COc1ccc(OC)c(C(=O)Nc2c(O)ccc3ccccc23)c1	2	34	26	30	1	0	/	/	/
CC(C)c1cccc(C(C)C)c1NC(=O)CNCC(O)c1ccccc1 (stereo not drawn)	4	12	9	25	-16	0	/	/	/
O=C(c1ccc(-c2ccc([N+](=O)[O-])cc2)o1)N1CCCCCCC1	/	76*	63*	59*	-55	8	55*	69*	53*
Brc1ccc(-c2csc(NNC3=NCCCCC3)n2)cc1	2	20	11	29	36	-1	/	/	/
Cc1ccc(C(C)C)cc1NC(=O)Nc1ccc([N+](=O)[O-])cc1	88*	75*	69*	76*	32	-5	79*	67*	83*
CCOC(=O)c1ccc(S(=O)(=O)N2CCN(C3CC(=O)N(c4ccccc4C(F)(F)F)C3=O)CC2)cc1 (stereo not drawn)	/	-7	5	-9	-2	-1	/	/	/
COc1cccc(C#Cc2c(C=O)n(C)c3ccccc23)c1	/	41	25	12	10	-2	/	/	/
Oc1ccc(Cl)cc1CNCc1cccc2ccccc12	/	29	18	18	9	-3	/	/	/
O=C(Oc1cc(=O)n2ccccc2n1)c1ccccc1	-5	/	/	/	22	7	/	/	/
CN(Cc1ccccc1)C(=O)c1ccc(NC(=O)C2CCN(C(=O)OC(C)(C)C)CC2)cc1	/	9	-3	1	/	-3	/	/	/
Cc1nnc(SCC(=O)NCc2ccccc2Cl)[nH]c1=O	/	2	5	3	-11	-1	/	/	/
Cc1cccc(Cn2cc(/C=C/[N+](=O)[O-])c3ccccc32)c1	31	67*	67*	66*	/	0	71*	82*	74*
COc1ccc(C2C3=C(Nc4ncnn42)c2ccccc2CCC3)cc1 (stereo not drawn)	2	19	-10	18	21	/	/	/	/
COC(=O)c1cc(C(=O)c2ccc(Cl)cc2Cl)cn1C	7	14	-13	19	-23	8	/	/	/
CCOC(=O)C1CCN(C(=O)c2c(C)oc3c2C(=O)c2ccccc2C3=O)CC1	15	51*	33	48*	10	0	34*	/	59*
Cc1ccc(CNC(=O)c2ccccc2NC(=O)C2=CSCCO2)cc1	-1	24	18	40	-24	11	18	/	/
Cc1nonc1OCCNC(=O)C12CC3CC(CC(C3)C1)C2	-5	19	11	18	16	-3	/	/	/
COC(=O)c1ccccc1-n1cccc1C(=O)NP(=O)(N1CCOCC1)N1CCOCC1	-6	1	12	7	-16	-2	/	/	/
CCOc1ncccc1C(=O)OCCCC(=O)c1ccc(Br)cc1	/	20	-26	-4	-45	1	/	/	/
COc1ccc(-c2nnc(SCC(=O)Oc3ccc(C)cc3)o2)cc1	3	53*	89*	91*	105*	1	84*	91*	58*
N/C(=N\OC(=O)c1ccccc1Cl)c1ccccc1	-2	57*	47*	52*	-10	1	55*	43*	52*
CC[N+]1(C)CCC(O)(c2ccc(OC)cc2)C(C(=O)c2ccc(OC)cc2)C1 (stereo not drawn)	/	/	/	/	9	1	/	/	/
Oc1ccc(Br)cc1/C=N/N1CCCCC1	-6	19	15	13	0	1	/	/	/
SMILES	SKKanGAS inh	tim23-1 inh	TIM10 inh	tim10-1 inh	PfHsp90 yeast 2	V-ATPase pHluor	tim10-1 conf	TIM10 conf	tim23-1 conf
CC1Cc2ccccc2N1C(=O)CN1CCC(n2nnc3cc(C(F)(F)F)ccc32)CC1 (stereo not drawn)	3	50*	29	41*	-22	0	38*	/	42*
COc1ccc(C(CNC(=O)c2cccc(S(=O)(=O)N3CCCCC3)c2)N2CCCC2)cc1 (stereo not drawn)	/	-8	4	-2	12	4	/	/	/
O=C(CC1C(=O)N(c2ccccc2)C(=S)N1c1ccccc1)c1ccccc1 (stereo not drawn)	-2	52*	49*	47*	5	4	42*	40*	53*
COc1ccc(S(=O)(=O)N2CCN(C(=O)c3cc4c(s3)CCCC4)CC2)cc1	/	50*	22	54*	-23	1	39*	/	57*
COc1ccc(OC)c(Cc2nnc(CCC(=O)NC3C4CC5CC(C4)CC3C5)o2)c1 (stereo not drawn)	-8	21	22	29	0	2	/	/	/
CCCCN1C(=O)C(C#N)CC2=C1CC(C)(C)CC2=O (stereo not drawn)	/	/	/	/	14	2	/	/	/
COc1ccc(-c2cc(-c3cccs3)nc3sc(C#N)c(N)c23)cc1	2	28	17	35	-33	-4	/	/	/
Fc1ccc(NC(=S)NCCN2CCOCC2)c(F)c1F	14	6	7	4	-7	2	/	/	/
O=C(COC(=O)c1ccc([N+](=O)[O-])s1)NCc1ccccc1	3	51*	54*	41*	9	-2	41*	32*	33
COC(=O)C1=C(C)N(c2ccc(Cl)c(Cl)c2)C(=O)C1	-1	59*	43*	46*	-15	2	47*	39*	50*
Oc1ccc2ccccc2c1/C=N/Nc1ccccc1	1	35	19	13	0	-3	/	/	/
O=C1CC(NCCC2=CCCCC2)C(=O)N1c1cccc(Cl)c1Cl (stereo not drawn)	-2	19	11	38	/	/	/	/	/
Cc1ccc(N=C2NC(=O)/C(=C\c3ccsc3)S2)c(C)c1	14	58*	47*	52*	16	0	30	-13	66*
COC(=O)C1=C(C)N(Cc2ccco2)C(=O)/C1=C\c1ccc([N+](=O)[O-])cc1	19	64*	66*	62*	-7	-2	77*	74*	57*
Cc1ccccc1C(=O)Nc1ccnn1C1CCN(C(=O)c2cnsn2)CC1	-5	-14	-5	-4	-19	-1	/	/	/
